# From PubChem BioAssay AID1981 (Southern Research Specialized Biocontainment Screening …, 2009)
# In all, about 2,200 compounds went through this assay and about 480 (22%) were called active. No rule for the calls is given here. Only a sample is shown. Measured potencies and affinities stand elsewhere.
# Assay: S. Typhimurium GFP fluorescence modified counterscreen for PhoP regulon inhibitor project dose response (AID 1981)
# Details: 4 h; series mostly up to 150 µM
row,Structure (SMILES),outcome
1,CC(=O)Nc1cccc(-c2csc(Nc3ccccn3)n2)c1,inactive
2,O=C(NNc1nc(-c2ccccc2)cs1)c1ccccc1,inactive
3,c1ccc(CN2CCN(c3nc(-c4ccccc4)nc(-n4ccnc4)n3)CC2)cc1,inactive
4,C#CCOc1ccc(/C=N/O)cc1Cl,inactive
5,Cc1ccc(-c2csc(=S)n2CC(=O)OCC(=O)NCc2ccco2)cc1,inactive
6,N#Cc1ccc(C(c2nnnn2CCc2ccccc2)N2CCCCCC2)cc1 (configuration not stated),inactive
7,Cc1ccc(S(=O)(=O)NNC(=O)c2ccc(O)cc2)cc1,inactive
8,CC1(C)SC(=S)N(NC(=O)Nc2ccccc2)C1N(O)C(=O)Nc1ccccc1 (configuration not stated),inactive
9,O=C(CCN1CCCCC1)NCC1OCCc2ccccc21 (configuration not stated),inactive
10,S=C(Nc1cccc(Cl)c1)Nc1cccc2cnccc12,inactive
11,CCc1nc2cc(Cl)c(Cl)cc2[nH]1,inactive
12,Cc1cccc(N2CCN(CC(=O)Nc3nccs3)CC2)c1C,inactive
13,CCCOC(=O)Oc1ccc2c(=O)c(Oc3cc(C)cc(C)c3)coc2c1,inactive
14,COC(=O)c1ccccc1Oc1cnc2ccccc2n1,inactive
15,CCOC(=O)c1c(/N=C/c2ccc(O)cc2O)sc2c1CCC2,inactive
16,Cc1cccc(Nc2ncccc2C(=O)NCc2cccs2)c1C,inactive
17,Cc1ccccc1NC(=O)c1sc2nc3c(c(-c4ccco4)c2c1N)CCC3,inactive
18,O=C(Nc1nc2cc3c(cc2s1)OCO3)C1=COCCO1,inactive
19,N#Cc1c(NC(=O)c2cnccn2)sc2c1CCCC2,inactive
20,COc1ccc(/C=C/C(=O)NC(=S)NNC(=O)c2cnccn2)cc1,inactive
21,COc1ccc(N2CCN(C(=O)CN(c3cccc(Br)c3)S(C)(=O)=O)CC2)cc1,inactive
22,NC(=O)CCc1c[nH]c2ccccc12,inactive
23,CCc1nc(SCC(=O)N2CCCc3ccccc32)c2oc3ccccc3c2n1,inactive
24,Cc1ccc2c(c1)[nH]c1c(N3CCN(Cc4ccccc4)CC3)ncnc12,inactive

row,Structure (SMILES),outcome
1,O=C(CN1CCN(Cc2ccccc2)CC1)c1c[nH]c2ccccc12,inactive
2,O=C(Nc1ccc(S(=O)(=O)N2CCCC2)cc1)c1ccc(CN2CCc3ccccc3C2)cc1,inactive
3,O=C(CCCOc1ccccc1)N1CCCc2ccccc21,inactive
4,CC1CC(C)CN(CCCNC(=O)C2CCC(=O)N2C2CCCC2)C1 (configuration not stated),inactive
5,CCc1ccc(NC(=O)c2noc3c2CCc2ccccc2-3)cc1,inactive
6,CCSc1nnc(NC(=O)Cc2cccc(OC)c2)s1,inactive
7,Nn1c(COc2cccc(Br)c2)nnc1SCC(=O)N1CCc2ccccc2C1,inactive
8,CCCc1cc(=O)oc2cc(OCC(=O)N3CCc4ccccc43)ccc12,inactive
9,O=[N+]([O-])c1cccc(CN(CCO)Cc2ccccc2)c1,inactive
10,COCCNC(=O)c1ccccc1NS(=O)(=O)c1ccc(Br)s1,inactive
11,CCOc1ccc(OCc2ccc(C(=O)N3CCc4ccccc4C3)o2)cc1,inactive
12,O=C(OCc1nnc(-c2ccccc2)o1)c1ccc(S(=O)(=O)NCc2ccco2)cc1,inactive
13,COc1ccc(Cl)cc1NC(=O)C(C)OC(=O)c1ccc(NS(=O)(=O)c2ccc3[nH]c(=O)[nH]c3c2)cc1 (configuration not stated),inactive
14,c1ccc2c(c1)CCN(c1ncnc3c1[nH]c1ccccc13)C2,inactive
15,O=C(C(=O)N1CCc2ccccc2C1)N1CCc2ccccc2C1,inactive
16,CC(C)(C)c1ccc(C(=O)NC(=S)NCc2cccnc2)cc1,inactive
17,CCn1c2ccccc2c2cc(NC(=O)C(C)Oc3ccccc3)ccc21 (configuration not stated),inactive
18,O=C(NCc1cn2ccsc2n1)Nc1ccc(Cl)cc1,inactive
19,O=Cc1cn(Cc2ccccc2[N+](=O)[O-])c2ccccc12,inactive
20,COCCNC(=O)c1ccc(C(=O)NCCOC)s1,inactive
21,C/C(=C\c1ccco1)C1Nc2cccc3cccc(c23)N1,inactive
22,Cc1ccc(C(=O)NCC(=O)NCC(=O)OCC(=O)c2ccc([N+](=O)[O-])cc2)cc1,inactive
23,CCCCn1c(-c2ccccc2)nc2c(=O)n(C)c(=O)[nH]c21,inactive
24,O=C(Cn1nc(Cl)nc1Cl)c1ccc2c(c1)OCCO2,inactive

row,Structure (SMILES),outcome
1,Cc1ccc2c(c1)C1CN(C)CCC1N2C(=O)COc1ccc(S(=O)(=O)N2CCOCC2)cc1 (configuration not stated),inactive
2,N#Cc1ccc(CSc2nnc(-c3ccncc3)n2CCc2ccccc2)cc1,inactive
3,O=C(Nc1ccccn1)NC1CCCCC1,inactive
4,O=C(Nc1ccsc1C(=O)NC1CCCCC1)c1ccccc1,inactive
5,COc1ccc(-c2ccc(-c3noc(-c4cccs4)n3)c(OC)n2)cc1,inactive
6,CCn1cc(C(C)(C)C)c(C#N)c1NC(C)=O,inactive
7,Cc1c(C(c2cccc([N+](=O)[O-])c2O)c2c(C)n(C)n(-c3ccccc3)c2=O)c(=O)n(-c2ccccc2)n1C,inactive
8,Cc1[nH]n(-c2ccccc2)c(=O)c1-c1ccc(Cl)cc1,inactive
9,O=C(CCNS(=O)(=O)c1cccc2nsnc12)NCc1cccs1,inactive
10,CCOC(=O)C1=C(C)NC(SCc2cc(=O)[nH][nH]2)=C(C#N)C1c1cccs1 (configuration not stated),inactive
11,COc1ccc(N2C(=O)C3CCCN3C2c2cccc(C)c2)cc1Cl (configuration not stated),inactive
12,COc1cc(OC)c(C(=O)Nc2ccc(S(=O)(=O)Nc3ncccn3)cc2)cc1OC,inactive
13,COc1nccnc1NS(=O)(=O)c1ccc(NC(=S)NC(=O)c2cccnc2)cc1,inactive
14,Cc1ccn2cc(CSc3ccccc3N)nc2c1,inactive
15,Cc1cccc2cc(C#N)c(N3CCN(C)CC3)nc12,inactive
16,CCOC(=O)N1CCN(C(=O)C(NC(=O)c2ccc(CC)cc2)C(C)C)CC1 (configuration not stated),inactive
17,COc1c(Cl)cnn(-c2ccc(C)cc2)c1=O,inactive
18,O=C(CN1CC(c2ccccc2)CC1=O)N/N=C/c1cc(Br)ccc1O (configuration not stated),inactive
19,O=C(CSCc1ccccc1)N/N=C/c1ccccc1OCc1ccccc1,inactive
20,CC(C)(C)c1ccc(C2CC2C(=O)N/N=C\c2cc3ccccc3nc2Cl)cc1 (configuration not stated),inactive
21,CC(C)c1ccc(C2NC(=O)NC3=C2CCc2ccccc23)cc1 (configuration not stated),inactive
22,O=C(NC1CCCCC1)C(c1ccncc1)N(CC1CCCO1)C(=O)C(F)(F)F (configuration not stated),inactive
23,COc1ccc(Nc2nc(NCc3ccco3)nc(N/N=C/c3ccccc3Cl)n2)cc1,inactive
24,CCOc1ccc(NC(=O)c2ccc(NC(=O)COC(=O)Cc3ccccc3)cc2)cc1,inactive

row,Structure (SMILES),outcome
1,Cc1ccc(NC(=S)NC(NC(=O)c2ccco2)C(Cl)(Cl)Cl)cc1 (configuration not stated),inactive
2,O=C(c1ccccc1)c1c2c(cc3sc4ccccc4[n+]13)-c1cccc3cccc-2c13,inactive
3,CN1C(=O)CC(P(=O)(c2ccccc2)c2ccccc2)N(C)C1=O (configuration not stated),inactive
4,COc1ccc(N2C(=O)CC(Sc3nc(C)c4c(n3)CCCC4)C2=O)cc1 (configuration not stated),inactive
5,COC(=O)c1cc(C#N)c(Oc2ccc(F)cc2)nc1C,inactive
6,Nc1nc2ccccc2n1/N=C/c1ccc(-c2ccccc2)o1,inactive
7,CN(C)CCCN(C(=O)CCc1ccccc1)c1nc2ccc(Cl)cc2s1,inactive
8,c1ccc(C2(CNc3ccccn3)CCCC2)cc1,inactive
9,Cc1ccc(-n2ncc3c(N4CCN(c5ccccc5)CC4)ncnc32)c(C)c1,inactive
10,O=C(CC1SC(=NCc2ccccc2)NC1=O)Nc1ccccc1 (configuration not stated),inactive
11,Cc1nn(C)c(C)c1S(=O)(=O)N1CCC(C(=O)NC2CCCCC2)CC1,inactive
12,COc1cc(NC(=O)CSc2nnnn2Cc2ccc3c(c2)OCO3)cc(OC)c1,inactive
13,Cc1ccc(N)cc1-n1c(C)ccc1C,inactive
14,CC(C)(C)c1ccc(C(=O)Nc2ccc(C=C(C#N)C#N)cc2)cc1,inactive
15,COCCSc1ccccc1C(=O)NCC1CCCO1 (configuration not stated),inactive
16,Cn1c(NCc2cc(Br)ccc2O)nc2ccccc21,inactive
17,O=S(=O)(Nc1ccc2c(c1)nc1n2CCN(Cc2ccccc2)C1)c1ccc(Cl)cc1,inactive
18,C=CCn1c(SCc2c(C(=O)OC)sc(N)c2C(=O)OC)nnc1-c1ccc(Cl)cc1,inactive
19,CCC(CC)C(=O)NCCc1ccc(OC)cc1,inactive
20,O=C(Cn1cnc2ccccc2c1=O)NCc1ccco1,inactive
21,CC(=O)NCCOc1c(C)cc(S(N)(=O)=O)cc1C,inactive
22,C=CCOc1ccc(CNc2nn[nH]n2)cc1,inactive
23,COC(=O)Cc1c(C)nc2nc(NCc3ccc(Cl)cc3)[nH]n2c1=O,inactive
24,CN(C)C(=O)On1c(-c2ccccc2)nc2ccc(Cl)cc21,inactive

row,Structure (SMILES),outcome
1,CC(C)N(Cc1nc(-c2ccccc2)no1)C(=O)CN(C)S(=O)(=O)c1ccccc1,inactive
2,Cc1ccc(Nc2cc(C)nc3nc(C)nn23)cc1,inactive
3,COc1ccc(Nc2nnc(SCc3cn4c(C)cccc4n3)s2)cc1,inactive
4,CCOC(=O)N1CCN(S(=O)(=O)c2ccc(C(=O)NNc3nc4cc(C)cc(C)c4s3)cc2)CC1,inactive
5,Cc1ccc(Nc2nc(Cl)nc(N(C)C#N)n2)cc1,inactive
6,Cc1ncc(C23CC4CC(CC(C4)C2)C3)[nH]1,inactive
7,CCN(CC)c1nc2n(c(=O)n1)CCO2,inactive
8,COc1ccc2c(c1)cc1n2CCN2CCCN=C12,inactive
9,C=CCSC1=Nc2sccc2C2=NC(=O)CN12,inactive
10,COc1ccc(NC(=O)CSc2nccn2-c2ccccc2)cc1,inactive
11,O=C(/C=C/c1ccc2c(c1)OCO2)N1CCN(c2ccccc2F)CC1,inactive
12,OC(COCc1cccs1)CN1CCN(c2ccccn2)CC1 (configuration not stated),inactive
13,N#Cc1c(-c2ccco2)cc(-c2ccc(F)cc2)nc1N,inactive
14,CN1CCN(S(=O)(=O)c2ccc(N)cc2)CC1,inactive
15,CC(C)(C)c1ccc(-c2n[nH]c(=S)n2/N=C/c2ccncc2)cc1,inactive
16,CC(Cl)C(=O)NNc1cccc(Cl)n1 (configuration not stated),inactive
17,Cc1nc(N2CCN(Cc3ccc4c(c3)OCO4)CC2)nc2c1C(=O)CC(c1ccco1)C2 (configuration not stated),inactive
18,O=C(COC(=O)c1cn(-c2ccccc2)nc1-c1ccccc1)c1cccc([N+](=O)[O-])c1,inactive
19,CCc1ccc(C(c2c(C)nn(-c3ccccc3)c2N)c2c(C)nn(-c3ccccc3)c2N)cc1,inactive
20,O=C(NCc1ccccn1)c1cn(-c2ccccc2)nc1-c1ccc(Cl)cc1,inactive
21,O=C(OCc1ccccc1)c1cn(-c2ccccc2)nc1-c1ccncc1,inactive
